# In PubChem BioAssay AID687014 (The Scripps Research Institute Molecular Screening Center, 2013):
# Among all 370,000 compounds or so, about 6,800 (1.8%) were called active.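 The calls were made as follows: active = activation above a cutoff set at the mean of all screened compounds plus 3 SD (cut at about 10% in these data); inactive = the rest.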 What follows is part of a selection rich in actives, with near analogues and random picks from the rest.
# Tested on: Nuclear hormone receptor DAF-12 (Heterodera glycines), GAL4 fusion
# Assay: hgDAF-12 GAL4 fusion reporter activation – cell-based, luminescence, HEK293, UAS-luciferase, primary screen (AID 687014);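 also: 0% = DMSO wells and 100% = sodium butyrate wells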
# Conditions: HEK293 GAL4-hgDAF12 UAS-luciferase reporter, agonist luminescence; at 6.8 µM; active compounds read high; normalized to butyrate control
row,SMILES,activation
1,NS(=O)(=O)c1ccc2nc(NC(=O)C3=COCCO3)sc2c1,12.8% (active)
2,Cc1ccccc1Nc1nc(N)nc(CSc2ccccc2)n1,16.4% (active)
3,CC(C)n1c(=O)[nH]c2cc(C(=O)Nc3ccccc3)ccc21,13.3% (active)
4,O=C(NCc1cccnc1)c1nc(-c2cccs2)no1,4.85% (inactive)
5,CC1CC(=NNC(=O)C2COc3ccccc3O2)CC(C)(C)C1 (stereo not drawn),3.29% (inactive)
6,O=C(NCCc1ccco1)c1ccc(OCc2cn3ccccc3n2)cc1,5.95% (inactive)
7,C(=N\Nc1ccc2ccccc2n1)/c1ccc2c(c1)OCO2,11.2% (active)
8,c1ccc(-c2c[nH]c(-c3ccccc3)c2)cc1,11.8% (active)
9,O=C1CSc2ccc(C(=O)NCc3ccccn3)cc2N1,3.35% (inactive)
10,O=C(Nc1ccc(S(=O)(=O)N2CCc3ccccc3C2)cc1)c1ccccc1,-0.73% (inactive)
11,Cc1ccc(NC(=O)C(=O)NCC2CCN(C(=O)c3cccc([N+](=O)[O-])c3)CC2)cc1,1.22% (inactive)
12,c1cncc(CNc2ccnc(-c3ccc4c(c3)OCO4)n2)c1,8.09% (inactive)
13,CN1CCN(CCNC(=O)Nc2ccccc2[N+](=O)[O-])CC1,0.56% (inactive)
14,N/C(=N\OC(=O)CCC1CCCCC1)c1ccccn1,14.7% (active)
15,CC(=O)Nc1cnc(-c2ccc(O)cc2C)cn1,0.71% (inactive)
16,O=C(CCc1ccccc1F)N1CCN(c2ccccc2)CC1,0.77% (inactive)
17,O=C(NS(=O)(=O)c1cccs1)[C@H]1O[C@@H](n2ccc(=O)[nH]c2=O)[C@H](O)[C@@H]1O,1.66% (inactive)
18,CCCC[C@H](C(=O)N(CC)c1ccccc1)[C@@H](O)c1ccc2ccccc2c1,-1.89% (inactive)
19,O=C(O)c1ccc(N=NN2CCOCC2)cc1,10.6% (active)
20,CC(C)(C)OC(=O)N(Cc1ccccc1)Cc1ccc(OCc2cccc(NC(=O)c3ccccc3)c2)cc1,3.23% (inactive)
21,O=C(NC1CCC1)c1ccc(C#Cc2cccc(F)c2)c[n+]1[O-],4.83% (inactive)
22,Cc1ccc(C(=O)NCC(=O)OCC(=O)Nc2cccc(S(=O)(=O)N3CCCC3)c2)cc1C,0.26% (inactive)
23,COc1ccc(S[C@]2(C(=O)N(C)C)CC(=O)N(c3ccc(OC)cc3)[C@@H]2c2ccc(OC)cc2)cc1,-1% (inactive)
24,Cc1ccccc1CS(=O)(=O)Cc1ccc(C(=O)Nc2ccc(Cl)cc2)o1,-3.81% (inactive)

row,SMILES,activation
1,COc1ccc(CC(=O)NCc2nnc(SCC(=O)Nc3ncc(C)s3)n2C)cc1,3.07% (inactive)
2,O=C(NCCc1csc(-c2ccccc2)n1)c1ccccc1F,-3.44% (inactive)
3,Cc1ccsc1C(=O)NC1CCCCC1C (stereo not drawn),-0.72% (inactive)
4,CSCCNC(=O)c1ccc2nc(Cc3ccccc3F)oc2c1,10.5% (active)
5,CC(=O)Nc1ccc(S(=O)(=O)NCC(=O)OCC(=O)c2ccc[nH]2)cc1,-0.16% (inactive)
6,CSCCC(NC(=O)c1ccco1)C(=O)OCC(=O)Nc1ncc(Cl)c(C)c1Cl (stereo not drawn),-1.62% (inactive)
7,COC(=O)Cc1nnn2c1[C@H](C)[C@H](c1ccccc1[N+](=O)[O-])OCC2,-0.34% (inactive)
8,COc1ccc2[nH]c(=O)c(CN(CC3CCCO3)C(=O)Nc3ccccc3)cc2c1 (stereo not drawn),-1.35% (inactive)
9,CS(=O)(=O)Nc1ccc(C(=O)N2CCCC2)cc1,-0.04% (inactive)
10,COc1ccc(NC(=O)N(C)C[C@@H]2OCCCC[C@@H](C)Oc3ccc(NC(=O)NC4CCCCC4)cc3C(=O)N([C@H](C)CO)C[C@@H]2C)cc1,2.86% (inactive)
11,CCCCCCCCNS(=O)(=O)/C=C/c1cc(C)ccc1CNC(=O)OC(C)(C)C,0.08% (inactive)
12,CCN(CC(=O)Nc1ccc(C)c(S(=O)(=O)N(C)C)c1)Cc1ccccc1,2.76% (inactive)
13,Cc1cccc(NC(=O)C[C@H]2CC[C@H]3[C@@H](COc4ccc(NC(=O)Nc5ccccc5)cc4C(=O)N3C)O2)c1,-1.77% (inactive)
14,O=C(N/N=C/c1sc(N2CCCCC2)nc1-c1cccs1)c1cccnc1,1.92% (inactive)
15,O=C(CSc1nnc(-c2ccccc2)n1Cc1ccco1)Nc1ccccc1-c1ccccc1,0.11% (inactive)
16,CC(C)(C)c1ccc(C(=O)Nc2cc(Cl)c(Br)cc2C(=O)O)cc1,-1.36% (inactive)
17,COc1ccc(C2CC(c3cccs3)=Nc3ccccc3S2)cc1OC (stereo not drawn),6.91% (inactive)
18,COc1ccc(C(=O)/C=C/c2ccc(-c3ccccc3)cc2)cc1CSCC(=O)O,-3.73% (inactive)
19,CC(=O)Nc1ccc(OC[C@@H](O)CN2CCC(C(O)(c3ccccc3)c3ccccc3)CC2)cc1,2.46% (inactive)
20,CCC1(C)COC(c2ccc(OC)c(OC)c2)OC1 (stereo not drawn),-1.37% (inactive)
21,CC(C)CC(=O)N1CCC(O)(CS(=O)(=O)Cc2ccccc2)CC1,-2.29% (inactive)
22,COc1ccc2nc3n(c(=O)c2c1)-c1ccc(Cl)cc1C(=O)NC3Cc1ccccc1 (stereo not drawn),-2.62% (inactive)
23,CC(=O)N1CC2(C)CN(C(C)=O)CC(C)(C1)C2=O,1.11% (inactive)
24,COc1ccc(C2CC(c3ccccc3)=NN2C(=O)c2ccc(Cl)c([N+](=O)[O-])c2)cc1 (stereo not drawn),-2.91% (inactive)

row,SMILES,activation
1,CC1CN/C(=C\C(=O)c2ccc(Br)cc2)C(=O)N1 (stereo not drawn),10.5% (active)
2,CCOC(=O)/C=C/c1ccccc1O,2.77% (inactive)
3,CC(=O)NC(c1cccc(F)c1)c1nc(-c2cccc(F)c2)cs1 (stereo not drawn),1.2% (inactive)
4,O=C(c1ccco1)N1CCN(C(=O)c2cc(-c3ccccc3F)no2)CC1,0.91% (inactive)
5,O=C(NCC1COc2ccccc2O1)c1ccc(NC(=O)c2cc(F)ccc2F)cc1 (stereo not drawn),-2.39% (inactive)
6,CCCOc1ccccc1-c1nc(SCCC(=O)O)n[nH]1,-0.41% (inactive)
7,Cc1csc(NC(=O)CSc2nnc(-c3cccnc3)o2)n1,4.01% (inactive)
8,COc1ccc(C(=O)NC2CC(C)(C)Cc3c2cnn3-c2ccccc2)c(OC)c1 (stereo not drawn),-4.18% (inactive)
9,CC(=O)c1cccc(NC(=O)[C@@H](NC(N)=O)C(C)C)c1,-2.72% (inactive)
10,O=S1(=O)c2ccc(Br)cc2OC[C@@H](Cc2ccccc2)N1Cc1cn(Cc2ccco2)nn1,-2.95% (inactive)
11,Nc1ncnc2c1ncn2[C@@H]1O[C@H](C(=O)N2CCSC2)[C@@H](O)[C@H]1O,-0.23% (inactive)
12,CC(C)(C)C(=O)c1cnc(Nc2ccccc2)s1,15.3% (active)
13,O=C(c1cnn2ccccc12)N1CCc2ccccc21,16.5% (active)
14,Cc1cc(C(=O)NN=C/C=C/c2ccco2)n[nH]1,-0.85% (inactive)
15,COc1ccc(CCC(C)N2CCc3ccccc3C2)cc1 (stereo not drawn),1.85% (inactive)
16,O=C(Nc1ncccc1O)c1ccc(C(=O)c2ccccc2)cc1,85% (active)
17,O=C1NC[C@@H](Cc2ccc(O)cc2)N(CCc2cccc(F)c2)C1=O,18.6% (active)
18,c1ccc(-c2csc(N3CCc4ccccc4C3)n2)cc1,4.55% (inactive)
19,CC1CCCC(C)N1C(=O)CSc1nnnn1C1CCCC1 (stereo not drawn),3.93% (inactive)
20,COc1ccc(Nc2cc(=O)n(-c3ccccc3)c3c2c(=O)n(C)c(=O)n3C)cc1,-1.79% (inactive)
21,Cc1cc(N=Nc2ccc3ccccc3c2)ccc1O,15.6% (active)
22,COc1ccc(-c2cn3cccnc3n2)cc1,14.7% (active)
23,CN(C)/C=C(\C#N)C(=O)c1cccnc1Oc1cccc(F)c1,-0.67% (inactive)
24,COc1ccc(C(=O)NNC(=O)c2cnccn2)cc1[N+](=O)[O-],2.33% (inactive)

row,SMILES,activation
1,CCCCNC(=O)C[C@@H]1C(=O)N(CCc2ccc(Cl)cc2)C2=CCCC[C@]21C(=O)OCC,-1.77% (inactive)
2,CN(C(N)=NC(=O)/C=C/c1ccccc1)C(C#Cc1ccccc1)Cc1ccccc1 (stereo not drawn),2.81% (inactive)
3,C[C@H](O)[C@@H]1CN2CCc3ccc(-c4ccc5c(c4)OCO5)cc3[C@@H]2C[C@@H]1N(C)C(=O)C1CCCCC1,5.63% (inactive)
4,Cc1cc(C)nc(Nc2n[nH]c(-c3ccccc3N)n2)n1,12.2% (active)
5,O=C(CNC(=O)c1ccccc1)OC(C(=O)Nc1cc([N+](=O)[O-])ccc1F)c1ccccc1 (stereo not drawn),6.44% (inactive)
6,CC(=O)C1(C(=O)Nc2nccs2)CC(c2ccccc2C(F)(F)F)=NO1 (stereo not drawn),0.67% (inactive)
7,CCC(CO)Nc1cccc2c1S(=O)(=O)N(Cc1cn(Cc3ccccc3C(F)(F)F)nn1)Cc1ccccc1O2 (stereo not drawn),0.2% (inactive)
8,NN=C(NN=Cc1ccccc1)c1ccccc1,10.3% (inactive)
9,CN(CC(=O)Nc1ccc(Cl)cc1)CC(=O)Nc1cccc2ccccc12,0.52% (inactive)
10,Nc1ncc(-c2cc3ccccc3oc2=O)s1,11.9% (active)
11,CCOc1c(N2CCCCC2)c(=O)c1=O,-2.21% (inactive)
12,CCc1cc(C(=O)Nc2nnc(C3CC3)s2)sc1C,1.89% (inactive)
13,COc1cccc(N(CC(=O)NC2CCCC2)C(=O)Cn2nnc(-c3ccc(C)o3)n2)c1,0.01% (inactive)
14,O=C(Nc1cccc(-n2cnnn2)c1)c1cccnc1,0.26% (inactive)
15,COC(=O)[C@]12C[C@H](CC(=O)NCc3cccc4ccccc34)C(=O)N(CCc3ccc(OC)c(OC)c3)C1=C[C@H](C1CCCC1)O[C@@H]2C,-1.01% (inactive)
16,Cc1cccc(/C(N)=N/OC(=O)c2ccccc2Cl)c1,22.6% (active)
17,O=C(NCc1cccs1)C1CCN(S(=O)(=O)c2ccccc2[N+](=O)[O-])CC1,1.45% (inactive)
18,CN(CCO)c1ccc(/C=N/Nc2nncc3ccccc23)cc1,10.7% (active)
19,Cc1ccc(S(=O)(=O)NCC(=O)Nc2ccc3c(c2)OCCO3)cc1,-3.96% (inactive)
20,COC(=O)C1=C(C)N(Cc2ccccc2C(F)(F)F)C(=NCc2ccc(OC)cc2)NC1c1cccc(C(F)(F)F)c1 (stereo not drawn),-1.71% (inactive)
21,CSc1ccc(Oc2cccc3c2S(=O)(=O)N([C@H](C)c2ccccc2)C[C@@H](COCc2ccccc2)O3)cc1C,1.48% (inactive)
